Measured values published in ChEMBL document CHEMBL1961873, “Compounds: GSK PKIS; Assays: Nanosyn kinase panel” (2012).

Key:
[1] = system: Epidermal growth factor receptor (Homo sapiens), P00533 [T790M]; conditions: at 1 µM
[2] = system: Epidermal growth factor receptor (Homo sapiens), P00533 [L858R,T790M]; conditions: at 0.1 µM
[3] = system: Epidermal growth factor receptor (Homo sapiens), P00533 [L858R,T790M]; conditions: at 1 µM
[4] = target: Ephrin type-A receptor 2 (Homo sapiens) (UniProt P29317); conditions: at 0.1 µM
Sequence of Ephrin type-A receptor 2 (Homo sapiens) (P29317 whole entry): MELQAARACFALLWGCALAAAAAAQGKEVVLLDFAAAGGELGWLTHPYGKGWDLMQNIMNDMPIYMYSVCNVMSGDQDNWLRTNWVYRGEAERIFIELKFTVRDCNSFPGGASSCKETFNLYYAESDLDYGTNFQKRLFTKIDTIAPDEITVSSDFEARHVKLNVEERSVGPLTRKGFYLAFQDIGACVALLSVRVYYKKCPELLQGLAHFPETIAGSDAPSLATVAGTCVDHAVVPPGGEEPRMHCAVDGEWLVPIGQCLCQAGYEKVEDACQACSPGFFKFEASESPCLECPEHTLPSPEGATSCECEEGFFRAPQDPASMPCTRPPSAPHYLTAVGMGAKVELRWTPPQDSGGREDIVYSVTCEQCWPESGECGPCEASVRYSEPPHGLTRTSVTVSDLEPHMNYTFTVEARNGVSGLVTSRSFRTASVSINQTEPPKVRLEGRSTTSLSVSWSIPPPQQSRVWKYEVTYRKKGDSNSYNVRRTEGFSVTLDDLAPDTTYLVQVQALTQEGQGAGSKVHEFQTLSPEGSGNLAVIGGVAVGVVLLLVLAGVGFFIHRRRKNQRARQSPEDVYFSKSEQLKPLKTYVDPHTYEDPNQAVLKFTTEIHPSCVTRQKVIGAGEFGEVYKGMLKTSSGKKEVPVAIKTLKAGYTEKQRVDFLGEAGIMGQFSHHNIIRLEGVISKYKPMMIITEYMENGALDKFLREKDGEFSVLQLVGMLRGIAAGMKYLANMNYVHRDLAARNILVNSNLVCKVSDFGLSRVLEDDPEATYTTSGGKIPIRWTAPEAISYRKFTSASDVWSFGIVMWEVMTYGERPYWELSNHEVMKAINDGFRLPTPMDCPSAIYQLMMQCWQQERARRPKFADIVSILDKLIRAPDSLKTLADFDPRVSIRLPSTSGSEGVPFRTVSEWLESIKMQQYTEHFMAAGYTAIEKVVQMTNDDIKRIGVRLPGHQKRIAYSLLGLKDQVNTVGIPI

[5] = target: Ephrin type-A receptor 2 (Homo sapiens) (UniProt P29317); conditions: at 1 µM
[6] = target: T1, Ephrin type-A receptor 3 (Homo sapiens) (UniProt P29320); conditions: at 0.1 µM
T1 sequence (whole entry): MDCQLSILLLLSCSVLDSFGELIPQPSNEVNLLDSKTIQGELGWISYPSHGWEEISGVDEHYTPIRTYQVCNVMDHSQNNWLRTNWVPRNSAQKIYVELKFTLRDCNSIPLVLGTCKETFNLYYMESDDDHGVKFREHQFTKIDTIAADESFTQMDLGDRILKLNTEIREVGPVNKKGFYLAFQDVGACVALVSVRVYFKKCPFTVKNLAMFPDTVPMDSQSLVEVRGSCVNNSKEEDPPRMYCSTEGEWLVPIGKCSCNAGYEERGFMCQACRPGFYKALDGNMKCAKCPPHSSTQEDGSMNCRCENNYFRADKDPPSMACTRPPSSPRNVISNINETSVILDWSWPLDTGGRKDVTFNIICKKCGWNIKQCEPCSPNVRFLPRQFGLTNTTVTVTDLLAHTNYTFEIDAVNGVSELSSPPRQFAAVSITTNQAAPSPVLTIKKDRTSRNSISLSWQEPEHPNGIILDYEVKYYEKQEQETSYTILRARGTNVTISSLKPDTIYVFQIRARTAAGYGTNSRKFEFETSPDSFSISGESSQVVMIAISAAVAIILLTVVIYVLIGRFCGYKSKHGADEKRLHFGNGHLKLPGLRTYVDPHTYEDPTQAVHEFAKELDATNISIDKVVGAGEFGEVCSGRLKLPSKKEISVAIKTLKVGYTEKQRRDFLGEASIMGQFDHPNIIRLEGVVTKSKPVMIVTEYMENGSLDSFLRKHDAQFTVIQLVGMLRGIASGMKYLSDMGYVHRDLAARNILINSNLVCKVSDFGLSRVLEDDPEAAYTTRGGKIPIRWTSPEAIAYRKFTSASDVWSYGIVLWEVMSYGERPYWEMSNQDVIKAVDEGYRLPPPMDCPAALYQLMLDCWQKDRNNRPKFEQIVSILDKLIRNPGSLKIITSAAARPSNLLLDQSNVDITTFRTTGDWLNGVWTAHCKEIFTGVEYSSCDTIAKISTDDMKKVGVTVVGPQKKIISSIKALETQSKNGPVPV

[7] = target: T1, Ephrin type-A receptor 3 (Homo sapiens); conditions: at 1 µM
[8] = target: Ephrin type-A receptor 4 (Homo sapiens) (UniProt P54764); conditions: at 0.1 µM
Sequence of Ephrin type-A receptor 4 (Homo sapiens) (P54764 whole entry): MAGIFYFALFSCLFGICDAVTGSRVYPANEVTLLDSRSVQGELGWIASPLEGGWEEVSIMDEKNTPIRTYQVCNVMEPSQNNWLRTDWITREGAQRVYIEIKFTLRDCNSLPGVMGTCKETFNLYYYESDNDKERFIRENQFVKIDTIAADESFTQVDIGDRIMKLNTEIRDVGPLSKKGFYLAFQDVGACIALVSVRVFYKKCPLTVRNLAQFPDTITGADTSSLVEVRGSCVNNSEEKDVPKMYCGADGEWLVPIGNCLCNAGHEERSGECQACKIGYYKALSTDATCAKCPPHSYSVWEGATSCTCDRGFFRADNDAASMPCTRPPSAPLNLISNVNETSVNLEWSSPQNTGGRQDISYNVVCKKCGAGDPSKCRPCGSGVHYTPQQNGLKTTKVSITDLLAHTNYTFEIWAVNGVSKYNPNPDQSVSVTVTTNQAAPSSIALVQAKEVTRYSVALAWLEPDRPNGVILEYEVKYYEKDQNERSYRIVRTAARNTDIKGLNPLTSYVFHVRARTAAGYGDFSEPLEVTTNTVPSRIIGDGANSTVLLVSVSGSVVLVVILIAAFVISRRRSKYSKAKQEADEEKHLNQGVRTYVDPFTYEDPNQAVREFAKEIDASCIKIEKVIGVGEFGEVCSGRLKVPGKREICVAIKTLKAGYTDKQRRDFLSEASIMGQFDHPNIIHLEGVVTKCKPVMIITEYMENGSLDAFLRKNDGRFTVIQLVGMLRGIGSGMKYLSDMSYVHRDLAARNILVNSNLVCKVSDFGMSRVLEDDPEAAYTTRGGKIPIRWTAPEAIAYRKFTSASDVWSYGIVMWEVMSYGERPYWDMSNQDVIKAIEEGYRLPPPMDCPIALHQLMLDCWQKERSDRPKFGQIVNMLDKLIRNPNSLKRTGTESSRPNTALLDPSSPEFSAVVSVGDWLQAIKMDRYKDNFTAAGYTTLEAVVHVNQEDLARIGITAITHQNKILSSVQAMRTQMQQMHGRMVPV

[9] = target: Ephrin type-A receptor 4 (Homo sapiens) (UniProt P54764); conditions: at 1 µM
[10] = target: T2, Ephrin type-B receptor 2 (Homo sapiens) (UniProt P29323); conditions: at 0.1 µM
T2 sequence (whole entry): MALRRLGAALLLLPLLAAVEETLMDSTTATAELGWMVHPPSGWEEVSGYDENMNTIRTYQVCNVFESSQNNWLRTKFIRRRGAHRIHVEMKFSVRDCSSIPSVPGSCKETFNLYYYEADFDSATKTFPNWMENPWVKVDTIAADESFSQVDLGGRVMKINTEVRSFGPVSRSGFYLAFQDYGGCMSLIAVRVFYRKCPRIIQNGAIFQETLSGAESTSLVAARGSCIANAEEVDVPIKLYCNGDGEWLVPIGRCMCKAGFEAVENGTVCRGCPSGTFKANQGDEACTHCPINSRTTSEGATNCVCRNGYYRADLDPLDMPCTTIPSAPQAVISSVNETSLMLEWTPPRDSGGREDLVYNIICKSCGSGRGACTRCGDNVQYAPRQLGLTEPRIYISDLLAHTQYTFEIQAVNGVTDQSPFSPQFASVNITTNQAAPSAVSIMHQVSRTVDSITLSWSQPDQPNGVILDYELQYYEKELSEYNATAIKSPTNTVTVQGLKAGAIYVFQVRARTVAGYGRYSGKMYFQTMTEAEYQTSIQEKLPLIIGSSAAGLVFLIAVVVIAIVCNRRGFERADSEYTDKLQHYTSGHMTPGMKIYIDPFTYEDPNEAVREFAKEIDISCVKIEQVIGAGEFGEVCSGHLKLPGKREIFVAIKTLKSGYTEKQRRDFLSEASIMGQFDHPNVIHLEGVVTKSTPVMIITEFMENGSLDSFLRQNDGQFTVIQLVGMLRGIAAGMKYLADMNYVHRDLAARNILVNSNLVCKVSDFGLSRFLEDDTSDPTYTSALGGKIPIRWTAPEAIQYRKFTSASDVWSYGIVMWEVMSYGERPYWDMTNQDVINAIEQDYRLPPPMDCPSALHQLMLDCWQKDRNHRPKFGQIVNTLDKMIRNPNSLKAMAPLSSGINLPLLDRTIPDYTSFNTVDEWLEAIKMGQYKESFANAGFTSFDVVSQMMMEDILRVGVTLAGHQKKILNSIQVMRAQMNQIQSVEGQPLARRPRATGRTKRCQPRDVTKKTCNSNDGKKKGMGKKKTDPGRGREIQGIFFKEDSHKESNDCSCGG

[11] = target: T2, Ephrin type-B receptor 2 (Homo sapiens); conditions: at 1 µM
[12] = target: T3, Ephrin type-B receptor 3 (Homo sapiens) (UniProt P54753); conditions: at 0.1 µM
T3 sequence (whole entry): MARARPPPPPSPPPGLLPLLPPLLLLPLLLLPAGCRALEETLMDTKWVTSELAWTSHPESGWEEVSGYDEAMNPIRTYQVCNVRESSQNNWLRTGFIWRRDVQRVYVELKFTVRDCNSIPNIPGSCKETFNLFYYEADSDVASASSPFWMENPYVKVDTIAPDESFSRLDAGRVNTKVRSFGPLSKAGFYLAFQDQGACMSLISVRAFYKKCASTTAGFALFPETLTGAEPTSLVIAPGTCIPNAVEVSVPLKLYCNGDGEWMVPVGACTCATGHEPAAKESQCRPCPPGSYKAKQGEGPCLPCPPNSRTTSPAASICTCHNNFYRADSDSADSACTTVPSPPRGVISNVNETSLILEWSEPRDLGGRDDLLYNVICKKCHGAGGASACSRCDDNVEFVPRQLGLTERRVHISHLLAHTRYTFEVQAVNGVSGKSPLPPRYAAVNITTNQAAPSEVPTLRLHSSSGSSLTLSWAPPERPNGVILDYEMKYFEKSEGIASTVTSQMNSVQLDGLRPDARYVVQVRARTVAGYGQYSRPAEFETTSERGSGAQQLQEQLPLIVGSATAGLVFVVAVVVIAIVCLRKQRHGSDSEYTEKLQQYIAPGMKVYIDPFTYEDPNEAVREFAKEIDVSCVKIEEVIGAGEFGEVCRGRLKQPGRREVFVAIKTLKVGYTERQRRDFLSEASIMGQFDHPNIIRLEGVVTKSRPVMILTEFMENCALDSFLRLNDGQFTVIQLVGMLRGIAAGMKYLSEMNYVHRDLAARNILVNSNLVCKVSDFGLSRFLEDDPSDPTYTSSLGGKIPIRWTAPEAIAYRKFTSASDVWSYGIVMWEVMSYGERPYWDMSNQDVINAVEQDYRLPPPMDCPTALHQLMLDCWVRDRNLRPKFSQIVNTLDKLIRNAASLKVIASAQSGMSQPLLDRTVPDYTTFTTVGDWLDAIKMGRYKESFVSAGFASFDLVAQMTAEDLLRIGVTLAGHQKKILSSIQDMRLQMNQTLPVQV

[13] = target: T3, Ephrin type-B receptor 3 (Homo sapiens); conditions: at 1 µM
[14] = target: T4, Ephrin type-B receptor 4 (Homo sapiens) (UniProt P54760); conditions: at 0.1 µM
T4 sequence (whole entry): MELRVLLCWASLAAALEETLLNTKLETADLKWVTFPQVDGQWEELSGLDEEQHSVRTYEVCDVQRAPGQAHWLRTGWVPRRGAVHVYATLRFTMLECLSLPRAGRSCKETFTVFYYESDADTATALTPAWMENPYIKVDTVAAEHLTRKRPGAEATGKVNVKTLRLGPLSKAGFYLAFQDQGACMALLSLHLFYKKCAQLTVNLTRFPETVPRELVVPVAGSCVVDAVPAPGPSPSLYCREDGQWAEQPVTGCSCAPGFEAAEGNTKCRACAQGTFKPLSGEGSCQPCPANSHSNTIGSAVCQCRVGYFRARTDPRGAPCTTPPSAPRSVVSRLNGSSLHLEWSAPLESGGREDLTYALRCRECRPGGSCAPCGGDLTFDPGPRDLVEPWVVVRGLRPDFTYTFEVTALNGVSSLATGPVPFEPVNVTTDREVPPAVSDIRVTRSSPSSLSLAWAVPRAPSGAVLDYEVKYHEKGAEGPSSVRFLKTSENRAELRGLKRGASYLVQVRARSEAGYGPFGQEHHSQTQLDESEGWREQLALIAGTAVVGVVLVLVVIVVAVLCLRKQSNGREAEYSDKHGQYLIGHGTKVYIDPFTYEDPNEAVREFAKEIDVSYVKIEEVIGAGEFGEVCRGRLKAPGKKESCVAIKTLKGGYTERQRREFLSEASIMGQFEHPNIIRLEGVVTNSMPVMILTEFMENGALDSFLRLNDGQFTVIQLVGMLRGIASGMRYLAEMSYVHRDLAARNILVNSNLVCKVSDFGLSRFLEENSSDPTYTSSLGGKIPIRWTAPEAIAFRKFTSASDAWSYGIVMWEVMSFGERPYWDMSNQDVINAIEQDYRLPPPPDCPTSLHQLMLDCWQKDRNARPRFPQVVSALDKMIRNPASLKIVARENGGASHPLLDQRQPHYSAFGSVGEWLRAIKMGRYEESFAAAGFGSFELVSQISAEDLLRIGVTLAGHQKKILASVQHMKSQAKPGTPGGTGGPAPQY

[15] = target: T4, Ephrin type-B receptor 4 (Homo sapiens); conditions: at 1 µM
[16] = target: Receptor tyrosine-protein kinase erbB-2 (Homo sapiens) (UniProt P04626); conditions: at 0.1 µM
[17] = target: Receptor tyrosine-protein kinase erbB-2 (Homo sapiens) (UniProt P04626); conditions: at 1 µM
[18] = target: Receptor tyrosine-protein kinase erbB-4 (Homo sapiens) (UniProt Q15303); conditions: at 0.1 µM
Sequence of Receptor tyrosine-protein kinase erbB-4 (Homo sapiens) (Q15303 whole entry): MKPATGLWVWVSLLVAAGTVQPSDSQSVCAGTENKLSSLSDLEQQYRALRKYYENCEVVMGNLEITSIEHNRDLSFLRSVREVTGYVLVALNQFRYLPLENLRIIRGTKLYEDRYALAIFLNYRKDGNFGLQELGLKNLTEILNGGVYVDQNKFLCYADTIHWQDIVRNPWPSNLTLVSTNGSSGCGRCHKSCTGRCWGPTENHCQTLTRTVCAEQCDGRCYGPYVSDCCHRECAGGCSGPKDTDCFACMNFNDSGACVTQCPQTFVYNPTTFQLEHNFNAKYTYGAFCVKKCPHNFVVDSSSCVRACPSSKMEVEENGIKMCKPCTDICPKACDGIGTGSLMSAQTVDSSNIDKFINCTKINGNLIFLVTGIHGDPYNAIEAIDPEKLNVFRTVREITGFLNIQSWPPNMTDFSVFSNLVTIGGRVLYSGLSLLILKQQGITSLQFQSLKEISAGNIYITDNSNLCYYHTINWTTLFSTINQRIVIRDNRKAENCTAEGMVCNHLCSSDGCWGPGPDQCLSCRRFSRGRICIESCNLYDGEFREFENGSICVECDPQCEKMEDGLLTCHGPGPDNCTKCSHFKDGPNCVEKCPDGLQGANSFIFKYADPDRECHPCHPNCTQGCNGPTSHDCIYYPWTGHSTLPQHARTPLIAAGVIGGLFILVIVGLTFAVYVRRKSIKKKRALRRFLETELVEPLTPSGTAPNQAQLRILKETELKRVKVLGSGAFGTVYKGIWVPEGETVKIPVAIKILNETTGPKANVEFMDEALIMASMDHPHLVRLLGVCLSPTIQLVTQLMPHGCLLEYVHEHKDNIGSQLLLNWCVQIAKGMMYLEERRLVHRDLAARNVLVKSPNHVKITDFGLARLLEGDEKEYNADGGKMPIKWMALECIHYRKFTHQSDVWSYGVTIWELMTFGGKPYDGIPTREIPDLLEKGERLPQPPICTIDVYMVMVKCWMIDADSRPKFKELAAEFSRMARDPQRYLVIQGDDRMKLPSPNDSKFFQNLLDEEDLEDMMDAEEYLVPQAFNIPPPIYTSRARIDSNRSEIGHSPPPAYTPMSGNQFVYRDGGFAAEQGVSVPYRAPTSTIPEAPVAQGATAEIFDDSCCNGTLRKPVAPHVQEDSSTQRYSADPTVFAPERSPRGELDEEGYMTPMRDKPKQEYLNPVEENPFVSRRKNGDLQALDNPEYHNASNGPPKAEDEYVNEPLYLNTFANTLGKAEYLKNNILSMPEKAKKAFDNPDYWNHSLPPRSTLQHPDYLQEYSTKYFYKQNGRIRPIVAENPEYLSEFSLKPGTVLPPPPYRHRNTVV

[19] = target: Receptor tyrosine-protein kinase erbB-4 (Homo sapiens) (UniProt Q15303); conditions: at 1 µM
[20] = target: Tyrosine-protein kinase Fer (Homo sapiens) (UniProt P16591); conditions: at 0.1 µM;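 further: reported figures are averaged percent inhibition of FER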
Sequence of Tyrosine-protein kinase Fer (Homo sapiens) (P16591 whole entry, looked up): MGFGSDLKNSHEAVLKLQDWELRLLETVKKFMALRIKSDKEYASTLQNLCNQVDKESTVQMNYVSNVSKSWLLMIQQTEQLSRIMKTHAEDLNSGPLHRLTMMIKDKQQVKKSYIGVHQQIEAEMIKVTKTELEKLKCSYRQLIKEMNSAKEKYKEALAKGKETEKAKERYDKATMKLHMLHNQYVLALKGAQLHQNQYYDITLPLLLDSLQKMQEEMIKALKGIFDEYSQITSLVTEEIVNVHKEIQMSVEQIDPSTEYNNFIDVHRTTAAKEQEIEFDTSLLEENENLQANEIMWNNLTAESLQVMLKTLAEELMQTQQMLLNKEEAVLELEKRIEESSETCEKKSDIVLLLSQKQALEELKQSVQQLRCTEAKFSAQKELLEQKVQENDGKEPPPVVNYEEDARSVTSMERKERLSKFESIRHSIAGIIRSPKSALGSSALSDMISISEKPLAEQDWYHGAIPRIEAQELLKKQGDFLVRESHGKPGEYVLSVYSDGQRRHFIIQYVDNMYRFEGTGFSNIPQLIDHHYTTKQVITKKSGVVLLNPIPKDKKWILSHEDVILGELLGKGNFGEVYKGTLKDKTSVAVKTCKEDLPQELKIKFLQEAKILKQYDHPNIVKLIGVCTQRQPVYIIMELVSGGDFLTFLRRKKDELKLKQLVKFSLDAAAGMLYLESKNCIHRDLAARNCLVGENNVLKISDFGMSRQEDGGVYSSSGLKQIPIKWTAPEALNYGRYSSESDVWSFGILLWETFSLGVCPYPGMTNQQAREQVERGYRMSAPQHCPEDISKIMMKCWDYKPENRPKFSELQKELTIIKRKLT

Row | Structure (SMILES) | inhibition [1] [%] | inhibition [2] [%] | inhibition [3] [%] | inhibition [4] [%] | inhibition [5] [%] | inhibition [6] [%] | inhibition [7] [%] | inhibition [8] [%] | inhibition [9] [%] | inhibition [10] [%] | inhibition [11] [%] | inhibition [12] [%] | inhibition [13] [%] | inhibition [14] [%] | inhibition [15] [%] | inhibition [16] [%] | inhibition [17] [%] | inhibition [18] [%] | inhibition [19] [%] | inhibition [20] [%]
1 | Cc1ccc2c(-c3ccnc(Nc4ccccc4)n3)c(-c3ccc(F)cc3)nn2n1 | 51.1 | 33.7 | 81.9 | 6.42 | 15 | 9.53 | 18.1 | 11.5 | 52.1 | 24.9 | 70.6 | 6.49 | 11.4 | 12.9 | 56.9 | 3.68 | 32.3 | 67.3 | 88.7 | 0.47
2 | CN(C)CCOc1ccc(-c2nc(-c3ccncc3)c(-c3ccc4c(c3)CC/C4=N\O)[nH]2)cc1 | 2.29 | 2.36 | 6.66 | 1.49 | 0.74 | 2.42 | 3.57 | 6.96 | 9.28 | 5.22 | 11.7 | 3.83 | 3.2 | 1.85 | 2.33 | 2.46 | 2.61 | 10 | 15 | 1.86
3 | COc1ccc(-c2nn3ncccc3c2-c2ccnc(Nc3ccc4c(c3)OCCO4)n2)cc1 | 5.19 | 0.11 | 17.8 | -0.24 | 0.86 | -1.04 | 0.38 | 0.61 | 13.8 | 1.72 | 35 | 1.77 | 6.41 | -0.35 | 15.6 | 0.95 | 17.2 | 55.9 | 108 | 1.56
4 | COc1cc2c(cc1Nc1nc(Nc3ccsc3C(N)=O)c3cc[nH]c3n1)N(C(=O)CN(C)C)CCC2(C)C | 70.8 | 51.9 | 84.7 | 1.53 | 0.81 | 4.65 | 4.34 | 7.86 | 6.49 | 6.01 | 9.01 |  | -7.19 | 2.71 | 2.72 | 2.91 | -0.07 | 14.2 | 36.4 | 95.5
5 | CC(=O)Nc1cccc(C#Cc2cncnc2Nc2ccc(OCc3cccc(F)c3)c(Cl)c2)c1 |  |  |  | 4.33 | 2.42 | 4.65 | 3.23 | 8.19 | 0.69 | 6.52 | 10.7 | 4.08 | 0.84 | 1.66 | 2.84 | 0.38 | 10.5 | 20.5 | 57.1 | 1.31
6 | c1ccc(COc2ccc(Nc3ncnc4ccc(-c5ccco5)cc34)cc2)cc1 | 5 | -0.19 | -1.64 | 0.9 | -0.47 | -0.08 | 0.71 | 0.05 | 2.86 |  | 1.06 | 0.82 | 3.5 | -0.6 | 1.67 | -0.16 | 20 | 20.1 | 79.3 | 1.72
7 | O=S(=O)(CCNCc1ccc(-c2ccc3ncnc(Nc4ccc(OCc5cccc(F)c5)c(Cl)c4)c3c2)o1)c1ccccc1 | 6.26 | 1.22 | 1.97 | 1.86 | 1.73 | 4.61 | 6.18 | 5.63 | 13.3 | 14.7 | 13 | 4.95 | 4.03 | 0.96 | 2.99 | 43.9 | 60.5 | 36.4 | 89 | 3.86
8 | N#Cc1c(NC(=O)CN2CCOCC2)sc2c1CCCC2 | 4.76 | 2.42 | 4.77 | 1.79 | 1.43 | 5.54 | 6.42 | 7.58 | 13.1 | 8.79 | 12.9 | 4.21 | 4.07 | 2.41 | 0.41 | 2.23 | 4.83 | 7 | 5.12 | 8.53
9 | O=C(O[C@H]1CN[C@H](C#Cc2cc3ncnc(Nc4ccc(Cc5ccccc5)cc4)c3s2)C1)N1CCOCC1 | 10.5 | -1.96 | -1.31 | -0.49 | -1.09 | 2.25 | 3.5 | 3.73 | 5.5 | 7.69 | 6.03 | 4.37 | 3.49 | -0.73 | 1.41 |  |  | 112 | 107 | -1.21
